Activity calls are given as the source filed them. Rule for the calls: active = hit-call score of the fitted dose curve at least 0.9, where 1 is the maximum; inactive = score below 0.9.
experiment: APR_HepG2_MitoMembPot_24hr: Apredica 24-hour HepG2 Assay for Mitochondrial Membrane Potential (AID 2282911); conditions: imaging, actives raise or lower the signal
Experimental: APR_HepG2_24hr is a cell-based, multiplexed-readout assay that uses HepG2, a human liver cell line, with measurements taken at 24 hours after chemical dosing in a 384-well plate.APR_HepG2_MitoMembPot_24hr is one of 10 assay component(s) measured or calculated from the APR_HepG2_24hr assay. It is designed to make measurements of dye binding, a form of membrane potential reporter, as detected with fluorescence intensity signals by HCS Fluorescent Imaging technology.Data from the assay component APR_HepG2_MitoMembPot_24hr was analyzed into 1 assay endpoint. This assay endpoint, APR_HepG2_MitoMembPot_24hr, was analyzed with bidirectional fitting relative to DMSO as the negative control and baseline of activity. Using a type of membrane potential reporter, gain or loss-of-signal activity can be used to understand changes in the signaling. Furthermore, this assay endpoint can be referred to as a primary readout, because this assay has produced multiple assay endpoints where this one serves a signaling function. To generalize the intended target to other relatable targets, this assay endpoint is annotated to the cell morphology intended target family, where the subfamily is organelle conformation.
Cells were treated with dimethyl sulfoxide (DMSO) as a solvent control at a final concentration of 0.5% v/v or with compounds in DMSO with a resulting final DMSO concentration of 0.5% v/v. Compound treatment was done at concentrations of 0.39, 0.78, 1.56, 3.12, 6.24, 12.5, 25, 50, 100, and 200 uM in duplicate on each plate. Cells were treated with compounds for 1, 24, or 72 hr. Carbonyl […] m-chloro-phenylhydrazone (CCCP) and taxol were used as positive controls for mitochondrial function and cytoskeletal stability, respectively; DMSO served as the negative control for this experiment. Cells were fixed by the direct addition of 50 uL formaldehyde in Hank's Balanced Salt Solution (HBSS) to a final concentration of 3.7%. After incubation in the fixation medium for 30 min at room temperature (293-298 K), cells were rinsed twice with HBSS and treated with cell permeabilization buffer (16 uL of 0.5% Triton X-100) for 10 min at room temperature (293-298 K) before labeling. For mitochondrial membrane potential and mitochondrial measurements, pre-fixed cells were incubated with 50 uL of MitoTracker Red CMXRos (Invitrogen) at a concentration of 250 nM for 30 min before fixation. In the remaining cases, post-fixed cells were labeled by incubation with a multiplexed mixture of primary antibodies in HBSS for 60 min at room temperature (293-298 K) to detect immunoreactivity of c-Jun (1:500), phospho-histone H3 (1:100), phospho-histone H2A.x (1:200), p53 (1:400), alpha-tubulin (1:200) and Hoechst 33342 (2 ug/mL). Cells were labeled for multiplexed imaging on two separate plates: a) Hoechst 33342, MitoTracker Red, phospho-histone H3, and alpha-tubulin, and b) Hoechst 33342, phospho-histone H2A.x, and c-Jun. A final rinse with HBSS (50 uL) was performed before analysis. The primary and secondary antibodies for the proteins were phospho-histone H3 (rabbit anti-phospho-histone H3 and FITC-donkey anti-rabbit IgG), phospho-histone H2A.x (mouse anti-phospho-histone H2A.x and FITC-donkey anti-mouse IgG), c-Jun (rabbit anti-phospho-c-Jun and Cy3-donkey anti-rabbit IgG), p53 (sheep anti-p53 and Cy5-donkey anti-sheep IgG), alpha-tubulin (mouse anti-alpha-tubulin and Cy5-donkey anti-mouse IgG). These antibodies are available as the CellCiphr HepG2 assay kit (Millipore).Digital images of each well were captured using a Cellomics ArrayScan VTI (Thermo Scientific Cellomics) (0.8 NA objective, 0.63x optical coupler, and XF-93 filter set) at 20x magnification. The images were acquired using the autofocus feature of the ArrayScan instrument, which entails the following steps. First, the camera focuses on channel 1 (Hoechst 33342), where nuclei are identified. Second, a Z offset of 1 um is used for capturing mitochondria (MitoTracker Red). […]

Row | Compound | outcome | AC50
1 | CCOP(=S)(OCC)SCCSCC | inactive | –
2 | CCOP(=O)(OCC)Oc1cc(C)nc(C(C)C)n1 | inactive | –
3 | CCNc1nc(Cl)nc(NC(C)(C)C#N)n1 | inactive | –
4 | CCCOCC(=Nc1ccc(Cl)cc1C(F)(F)F)n1ccnc1 | inactive | –
5 | CCOP(=S)(OCC)Oc1cc(C)nc(C(C)C)n1 | inactive | –
6 | CC(C)N(C(=O)SCC(Cl)=C(Cl)Cl)C(C)C | inactive | –
7 | CN(C)[C@@H]1C(=O)C(C(N)=O)=C(O)[C@@]2(O)C(=O)C3=C(O)c4c(O)cccc4[C@@](C)(O)[C@H]3[C@H](O)[C@@H]12 | inactive | –
8 | CC[C@H](C)[C@H]1O[C@]2(C=C[C@@H]1C)C[C@@H]1C[C@@H](C/C=C(\C)[C@@H](O[C@H]3C[C@H](OC)[C@@H](O[C@H]4C[C@H](OC)[C@@H](NC)[C@H](C)O4)[C@H](C)O3)[C@@H](C)/C=C/C=C3\CO[C@@H]4[C@H](O)C(C)=C[C@@H](C(=O)O1)[C@]34O)O2 | inactive | –
9 | S=C1NCCN1 | inactive | –
10 | C[N+]1(C)CCCCC1 | inactive | –
11 | Cc1nn(-c2cc(NS(C)(=O)=O)c(Cl)cc2Cl)c(=O)n1C(F)F | inactive | –
12 | CCCOc1nn(C(=O)NS(=O)(=O)c2ccccc2C(=O)OC)c(=O)n1C | inactive | –
13 | CCCSP(=O)(OCC)SCCC | inactive | –
14 | CCCCOC(=O)c1ccccc1C(=O)O | inactive | –
15 | CCCCOC(=O)[C@@H](C)Oc1ccc(Oc2ccc(C#N)cc2F)cc1 | inactive | –
16 | CC(=NC#N)N(C)Cc1ccc(Cl)nc1 | inactive | –
17 | CNC(=O)Oc1cccc2c1OC(C)(C)O2 | inactive | –
18 | CCC(=NOC/C=C/Cl)C1=C(O)CC(C2CCOCC2)CC1=O (stereo not given) | inactive | –
19 | CSc1nc(NC(C)C)nc(NC(C)C)n1 | inactive | –
20 | COP(=O)(OC)C(O)C(Cl)(Cl)Cl (stereo not given) | inactive | –

Row | Compound | outcome | AC50
21 | C[Si](Cn1cncn1)(c1ccc(F)cc1)c1ccc(F)cc1 | inactive | –
22 | O=c1ccc(=O)[nH][nH]1 | inactive | –
23 | CC1=NNC(=O)N(/N=C/c2cccnc2)C1 | inactive | –
24 | CC1(C(=O)Nc2ccc(O)c(Cl)c2Cl)CCCCC1 | inactive | –
25 | O=[N+]([O-])c1cc(C(F)(F)F)c(Cl)c([N+](=O)[O-])c1Nc1ncc(C(F)(F)F)cc1Cl | inactive | –
26 | CON=C(C(=O)OC)c1ccccc1CON=C(C)c1cccc(C(F)(F)F)c1 | – | 1.07 µM (active)
27 | CNC(=O)ON=C(C)SC | inactive | –
28 | CN1COCN(Cc2cnc(Cl)s2)C1=N[N+](=O)[O-] | inactive | –
29 | CCOP(=S)(OCC)Oc1ccc([N+](=O)[O-])cc1 | inactive | –
30 | CN(C)C(=O)Nc1cccc(C(F)(F)F)c1 | inactive | –
31 | COP(=O)(OC)SCn1c(=O)oc2cc(Cl)cnc21 | inactive | –
32 | C#CCC1=C(C)C(OC(=O)C2C(C=C(C)C)C2(C)C)CC1=O (stereo not given) | inactive | –
33 | CCC(=O)Nc1ccc(Cl)c(Cl)c1 | inactive | –
34 | COc1ccc(C(=CC(=O)N2CCOCC2)c2ccc(Cl)cc2)cc1OC | – | 8.19 µM (active)
35 | CC(C)=CC1C(C(=O)OCN2C(=O)C3=C(CCCC3)C2=O)C1(C)C (stereo not given) | inactive | –
36 | COP(=O)(OC)OC(Br)C(Cl)(Cl)Br (stereo not given) | inactive | –
37 | CCc1cnc(C2=NC(C)(C(C)C)C(=O)N2)c(C(=O)O)c1 (stereo not given) | inactive | –
38 | Cc1ccn2nc(S(=O)(=O)Nc3c(F)cccc3F)nc2n1 | inactive | –
39 | CCc1cccc(CC)c1N(COC)C(=O)CCl | inactive | –
40 | C#CC(C)(C)NC(=O)c1cc(Cl)cc(Cl)c1 | inactive | –
